GALK inhibitor = galactokinase (human) inhibition; AID 1868; Potency, µM (doses to about 57.5 µM), inactives show at the top dose activity change, negative = inhibition, actives largely listed as inhibitors; 0.007% of 270,000 active; P51570; Purified GALK, Kinase-Glo residual ATP luminescence; note: potency is the fitted concentration of half-maximal effect
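5 nM enzyme, 35 uM ATP, 100 uM galactose, 20 mM HEPES pH8.0, 5 mM MgCl2; 1 h RT; residual ATP by Kinase-Glo Plus luminescence, qHTS format.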
TrxR1 inh = blocks rat thioredoxin reductase 1 | recombinant rTrxR1, NADPH fluorescence consumption, selenite substrate | Potency, µM (top dose mostly 114 µM), for the others: at the top dose activity change, negative = inhibition, most hits filed as inhibitors | 1% of 390,000 active; note: potency is the fitted concentration of half-maximal effect; nearly all actives have a fitted effect of over 65% in size
Target sequence (O89049 whole entry, looked up): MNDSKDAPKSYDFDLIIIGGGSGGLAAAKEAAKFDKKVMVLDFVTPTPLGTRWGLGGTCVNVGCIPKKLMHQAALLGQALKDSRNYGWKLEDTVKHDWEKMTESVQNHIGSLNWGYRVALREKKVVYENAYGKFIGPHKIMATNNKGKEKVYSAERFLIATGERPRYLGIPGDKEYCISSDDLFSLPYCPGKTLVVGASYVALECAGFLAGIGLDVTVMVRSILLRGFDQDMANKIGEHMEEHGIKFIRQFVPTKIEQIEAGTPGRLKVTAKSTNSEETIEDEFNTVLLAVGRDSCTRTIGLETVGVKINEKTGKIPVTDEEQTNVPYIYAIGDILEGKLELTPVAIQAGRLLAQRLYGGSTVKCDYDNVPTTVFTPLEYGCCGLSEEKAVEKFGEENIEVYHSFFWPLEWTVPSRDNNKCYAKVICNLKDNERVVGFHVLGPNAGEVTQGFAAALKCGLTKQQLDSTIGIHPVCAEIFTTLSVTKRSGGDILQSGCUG
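Rat TrxR1 (90 nM in the dispensed reagent) was pre-reduced with 400 uM NADPH for 5 min at room temperature, then incubated with compound for 15 min. After 400 uM selenite was added, NADPH fluorescence (Ex 340/Em 450 nm) was followed for 8 min.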
PI4K2A inh = blocks human PI4K2A kinase activity; purified PI4K2A, ADP-Glo luminescence, 1 h; stronger effect = lower value; AID 1346378; activity change, negative = inhibition, % at 76.9 µM; 0.13% of 420,000 active; Q9BTU6; in the data active = activity change below about -50%; inconclusive = mostly about -30% to -49%;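 note: -100% = wells without enzyme as full effect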
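Compounds are screened against recombinant PI4K2A using PI as substrate and ATP, the latter dispensed at 300 microM. Reactions run one hour at ambient temperature before ADP-Glo detection; full inhibition defined by wells lacking enzyme.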
TrxR1 substrate = rat thioredoxin reductase 1 substrate activity | O89049 | purified TrxR1 substrate turnover, NADPH consumption readout | Potency, µM (top dose mostly 114 µM), for the others: at the top dose activity change, negative = substrate turnover | 0.01% of 390,000 active | AID 588456; note: potency is the fitted concentration of half-maximal effect; nearly all actives have a fitted effect of over 50% in size
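Rat TrxR1, dispensed at 90 nM, was prereduced with 400 uM NADPH (final) for 5 min at ~22 deg C, then incubated with compound 15 min before 400 uM selenite. A first-read NADPH fluorescence drop versus no-compound background flagged substrates.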
* = called active by the depositor; ? = inconclusive; . = no result given; ! = not confirmed by another sample; [ ] = dose if it differs, or a comment. This is a sample that favours compounds with a hit; in the whole collection about 1.1% have one here. Unless noted, calls come from the whole dose curve; as a rule, active = well fitted curve in the direction sought with a large enough effect; inconclusive = small, poorly fitted or top-dose-only effect, or another doubt; inactive = no such curve, though single readings can be large; an effect the other way counts as inactive or inconclusive. Unless noted, % is set by controls: 0 for no effect and ±100 for the full control effect.

SMILES | GALK inhibitor | TrxR1 inh | PI4K2A inh | TrxR1 substrate
CN(C)S(=O)(=O)c1cccc(NC(=O)COC(=O)/C=C/c2ccc(Br)o2)c1 | -1% | ? | -10 | 3%
COc1ccc(OC)c2c(/C=C/c3c(C)[nH]c4ccccc34)ccnc12 | . | 4% | . | 0%
CCC(C)(C)n1nnnc1C(c1cc2cccc(C)c2[nH]c1=O)N1CCCC1 (stereo not given) | 0% | ? | 11 | 8%[57.1 µM]
COc1ccc(N2CCN(C(=O)c3nn(C)c4c3CSc3ccccc3-4)CC2)cc1 | . | 8% | -9 | -1%
CC(=O)N1CCc2cc(Br)cc(S(=O)(=O)N3CCC(C)CC3)c21 | . | 8%[2.29 µM] | -2 | 9%[2.29 µM]
CCNC(=O)NC(=O)COC(=O)c1ccccc1SCC(=O)NC(=O)NCC | 2% | 35µM* | -28 | 57%
Cc1ccc2[nH]c(=O)c(CN(Cc3ccc4c(c3)OCO4)Cc3nnnn3Cc3ccco3)cc2c1 | 0% | 6%[57.1 µM] | -3 | -4%[57.1 µM]
OC(Br)C(O)C(O)N1CCCc2ccccc21 (stereo not given) | . | 2% | . | 2%
O=C1Nc2ccc(S(=O)(=O)NCc3ccco3)c3cccc1c23 | . | 45µM* | 2 | 9%
COc1cccc(/C=N/Nc2nccnc2Cl)c1O | 14% | -7% | -60* | -13%
O=C1S/C(=C\C=C\c2ccco2)C(=O)N1c1ccc(O)cc1 | -2% | ? | -22 | -4%
COC(=O)NCC12CC3CC(C1)CC(CNC(=O)OC)(C3)C2 | 6% | 35µM* | 3 | 5%
N#Cc1c([N+](=O)[O-])cc([N+](=O)[O-])cc1S(=O)(=O)Cc1ccccc1 | . | 0.71µM* | -4 | ?
CCN(CC)c1ccc(C(=C2C=CC(=[N+](CC)CC)C=C2)c2ccc(S(=O)(=O)O)cc2S(=O)(=O)[O-])cc1 | . | ? | -56* | -11%
Cc1ccc(CN(CC2CCCO2)C(=O)CN2C(=O)C(C(C)C)Oc3ccccc32)o1 (stereo not given) | 5% | 10µM* | 0 | -2%
O=C(Cn1cc(C(=O)c2cccs2)c2ccccc21)Nc1ccc(Br)cc1 | . | 11% | 0 | 3%
Cc1ccc(C(=O)N2CCN(Cc3ccccc3)CC2)o1 | 2% | 11% | -5 | 8%
COC(=O)CCCC1=CC2=C(c3ccccc3)C(=O)C(C)(OC(=O)C3CCCC3)C(=O)C2=CN1C1CC1 (stereo not given) | -3% | -16%[57.1 µM] | 4 | -4%[57.1 µM]
O=C(/C=C/c1ccco1)N1CCN(S(=O)(=O)c2cccc([N+](=O)[O-])c2)CC1 | . | -29% | 0 | -4%
Cc1cc2n(n1)SC(Nc1cc(Cl)ccc1Cl)N2 (stereo not given) | -3% | 7.1µM* | -2 | 1%
O=C(CCl)Nc1nc(-c2ccco2)c(-c2ccco2)s1 | -8% | 13µM* | -6 | -2%
O=C(CCN1CCCCC1)c1cccc(Cl)c1 | . | 0.35µM* | 13 | 12%[57.1 µM]
COc1ccc(/C=C2/C(=O)N(c3cccc(F)c3)N=C2C)c(OC)c1 | 3% | -6% | -51* | -12%
O=C1C2C3C=CC(CC3)C2C(=O)N1c1ccc(F)cc1 (stereo not given) | -6% | 11%[57.1 µM] | 0 | 12%[57.1 µM]
O=C(C1=C(O)C(=O)N(CCN2CCOCC2)C1c1ccc(F)cc1)c1cccs1 (stereo not given) | 6% | -9% | 1 | -8%
SMILES | GALK inhibitor | TrxR1 inh | PI4K2A inh | TrxR1 substrate
CCOC(=O)CSC1=NC(=O)/C(=C\c2ccc(OC(C)=O)cc2)S1 | -3% | 8.9µM* | -3 | -8%
CC(=O)c1cc(O)c2ccccc2c1O | -1% | 32µM* | -19 | -4%
CC(C)OCCCNC(=O)CN1C(=O)c2cccnc2Sc2ccccc21 | . | 22%[57.1 µM] | -2 | 10%[57.1 µM]
COc1ccccc1Cn1c(CNS(=O)(=O)c2cccc([N+](=O)[O-])c2)nc2cccnc21 | . | 0%[57.1 µM] | 1 | -6%[57.1 µM]
CC(C)Cc1ccc(C(C)C(=O)OCc2ccccn2)cc1 (stereo not given) | . | . | 1 | .
CCc1ccc(O)c(N=Cc2ccccc2O)c1 | -3% | -2%[57.1 µM] | 2 | 8%[57.1 µM]
C=C(C)C(=O)N1CC2(CC(c3cccc(NC(=O)/C=C\C=C/C)c3)=NO2)C[C@H]1C(N)=O (stereo not given in full) | -2% | 20µM* | ? | 2%
Cc1ccc(S(=O)(=O)C=CS(=O)(=O)c2ccc(C)cc2)cc1 | . | . | -3 | .
O=C1NC2CCCCN2C12CCN(CCCN1c3ccccc3CCc3ccc(Cl)cc31)CC2 (stereo not given) | . | . | -3 | .
COCCCNC(=O)C[C@H]1C[C@@]2(C(=O)OC)C(=C[C@H](C3CCCC3)O[C@@H]2C)N(Cc2ccco2)C1=O | . | . | -3 | .
O=C(NC(=S)Nc1ccc(S(=O)(=O)Nc2nccs2)cc1)c1ccccc1 | 1% | 40µM* | 0 | -14%
CCOC(=O)c1cccc(NC(=O)CCS(=O)(=O)c2cccs2)c1 | -2% | 22µM* | -2 | -4%
CN(C)c1ccc(-c2nnc3n(Cc4ccccc4)c(=O)c4ccccc4n23)cc1 | . | 20% | 1 | -1%
CC1=NN(c2ccc(S(=O)(=O)O)cc2C)C(=O)C1 | -3% | 23%[57.1 µM] | -68* | 11%[57.1 µM]
O=[N+]([O-])c1cnc(Sc2ccncn2)s1 | -1% | ? | -14 | -11%
Cc1cc(=O)oc2c3c(ccc12)OCN(Cc1ccc(Cl)cc1)C3 | . | 20µM* | 0 | 916%
Cc1c(Nc2cc(Cl)c3nonc3c2[N+](=O)[O-])c(=O)n(-c2ccccc2)n1C | -1% | 0.63µM* | ? | -7%[57.1 µM]
CCCCOC(=O)CCCCCCCCC(=O)OCCCC | . | . | -3 | .
Cc1ccc(N2C(=O)C(Cl)=C(Nc3c(C)n(C)n(-c4ccccc4)c3=O)C2=O)cc1 | 0% | 18µM* | -2 | 8%
CNc1oc(-c2ccc(Cl)cc2)nc1C#N | -6% | 40µM* | 2 | 190%
CCOC(=O)c1c(C)sc2c1N(C(=O)CCl)c1cc(Cl)ccc1S2 | -3% | 5µM* | 23 | -2%
Cc1cnc(NS(=O)(=O)c2ccc(N)cc2)nc1 | . | . | -1 | .
COc1ccc(N2CCN(CCC(=O)c3ccc4ccccc4c3)CC2)cc1 | . | 1.8µM* | 25 | 5%
N.N.O=C(O)C1(C(=O)O)CCC1.[Pt+2] | . | 0.95µM* | . | 14%[57.1 µM]
COCCc1ccccn1 | . | . | 1 | .
SMILES | GALK inhibitor | TrxR1 inh | PI4K2A inh | TrxR1 substrate
O=C(CCS(=O)(=O)c1ccccc1)N(Cc1cccnc1)c1nc2ccc(F)cc2s1 | . | 3.2µM* | 5 | 1%[57.1 µM]
CC(=O)c1ccc(O)c(C(N)=O)c1 | . | . | 1 | .
COc1cccc(C(=O)N2CCCCC2CCN2CCCCC2)c1 (stereo not given) | . | 6% | -1 | 1%
COc1ccc2c(c1OC)C(=O)N1c3ccccc3C(=O)N(Cc3ccco3)C21 (stereo not given) | . | 40µM* | . | 1%
COc1ccc(C(NC(=O)/C=C/c2ccco2)c2ccc(OC)cc2)cc1 | -1% | 25µM* | -9 | 0%
O=C(Nc1nnc(C2CCCCC2)s1)C1CCN(C(=O)c2ccco2)CC1 | . | -14% | . | -3%
CC1(C)CC(=O)C(C(C2=C(O)CC(C)(C)CC2=O)c2ccc(Br)s2)C(=O)C1 (stereo not given) | 1% | 4µM* | ? | -16%
